# Results reported in PubChem BioAssay.
# The source made the active and inactive calls.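 Rule for the calls: active = RAM network inhibition above 8.4% in each of two replicates, 3 SD over the compound average; inconclusive = above 8.4% inhibition in only one replicate; inactive = 8.4% inhibition or less in each replicate.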
# Assay: RAM signaling pathway blockade in yeast – S. cerevisiae, Pdr1DBD-CYC8 efflux-inhibited sensitized strain, primary screen (AID 1298);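 note: 0% = DMSO untreated cells without growth and 100% = 10 µM 1-NA-PP1 full growth; higher means more yeast growth rescued from 5-FOA killing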
# Details: S. cerevisiae cbk1-as DSE1-URA3 strain, 5-FOA growth OD615, 2 d; at 50 µM; hits give high values
row,SMILES,RAM network inhibition
1,COc1ccc(NC(=O)N(Cc2ccc(C)cc2)Cc2ccccn2)c(OC)c1,4.18% (inactive)
2,COc1cc(C(=O)N2CCN(C(=O)C(Cc3cc(C)ccc3C)NC(C)=O)CC2)cc(OC)c1OC (stereo not given),1.42% (inactive)
3,O=C1C2CCCN2C(c2ccc(F)cc2)N1c1cccc(Cl)c1 (stereo not given),2.38% (inactive)
4,COc1cccc(NC(=O)c2ccncc2)c1,4.2% (inactive)
5,CC(=O)Nc1cc(-c2nn3c(C)nnc3s2)ccc1C,3.72% (inactive)
6,O=C1CC(c2ccccc2)CC(O)=C1C=NCCN1CCNCC1 (stereo not given),-1.05% (inactive)
7,O=C(NCc1ccc2c(c1)OCO2)c1cnc2n(c1=O)CCS2,1.93% (inactive)
8,COc1ccc(OC)c(CCNC(=O)C2CCN(c3nnc(-n4cccc4)s3)CC2)c1,7.35% (inactive)
9,COc1ccc(OCCSc2ncnc3nc[nH]c23)cc1,4.46% (inactive)
10,CC(CCc1ccco1)NC(=O)Cn1nc(Cc2ccncc2)c2ccccc2c1=O (stereo not given),1.95% (inactive)
11,Cc1oc(-c2ccc(Cl)cc2)nc1CN1CCCC(C(=O)N2CCN(C(=O)c3ccco3)CC2)C1 (stereo not given),7.1% (inactive)
12,O=C(CC1(O)C(=O)Nc2ccccc21)c1ccccc1 (stereo not given),-1.83% (inactive)
13,c1cc(-c2nnc3n2CCC3)[nH]n1,2.34% (inactive)
14,Cc1ccnc(SCCn2c(N3CCCCC3)nc3c2c(=O)[nH]c(=O)n3C)n1,2.14% (inactive)
15,CC(C)(C)c1ccc(OCC(=O)N2CCN(C=O)CC2)cc1,0.67% (inactive)
16,CCC(C)(c1ccc(C(=O)OC)s1)c1ccc(C(=O)OC)s1,1.02% (inactive)
17,CCOC(=O)N1CCC(NC(=O)CSCc2nc(-c3sccc3C)oc2C)CC1,6.2% (inactive)
18,CCc1cccc(Nc2cc(C)nc3ncnn23)c1,6.68% (inactive)
19,CC(=O)CCS(=O)(=O)c1ccc(C)c(C)c1,1.15% (inactive)
20,N=c1n(CCOc2ccccc2)c2ccccc2n1CCN1CCOCC1,-0.47% (inactive)

row,SMILES,RAM network inhibition
1,COc1cccc2c(=O)c(C/C=C(/C)Cl)c(C)[nH]c12,-0.16% (inactive)
2,COC(=O)C(C(=O)OC)C(C(=O)OC)C(C(=O)OC)C(=O)OC,-1.61% (inactive)
3,CC1CCCCN1c1nnc(NC(=O)Cn2c(=O)oc3ccccc32)s1 (stereo not given),4.48% (inactive)
4,COc1cccc(-c2nnc(NC(=O)C3CCCCC3)o2)c1,1.88% (inactive)
5,COC(=O)c1ccsc1NC(=O)C1COc2ccccc2O1 (stereo not given),8.05% (inactive)
6,Cc1cccc(Nc2ncnc3nc[nH]c23)c1C,4.52% (inactive)
7,O=C(CCc1ccccc1)N1CCN(CCO)CC1,3.71% (inactive)
8,CN1CCCN(Cc2ccccc2C(F)(F)F)CC1,1.53% (inactive)
9,CC(=O)Nc1ccc(-c2cc(NC(C)=O)n(-c3ccccc3)n2)cc1,3.1% (inactive)
10,CCCCCn1c(CCNC(=O)c2cccs2)nc2ccccc21,0.13% (inactive)
11,Cc1ccc2ccc(S(=O)(=O)n3nc(C)cc3C)cc2c1,5.5% (inactive)
12,CCOC(=O)Cc1csc(NC(=O)CN2C(=O)c3ccccc3S2(=O)=O)n1,5.65% (inactive)
13,O=C(NCc1ccccn1)c1ccc2ccccc2n1,5.32% (inactive)
14,CCCc1ccc(Oc2c(-c3ccc(O)c(C)c3O)n[nH]c2C)cc1,-1.26% (inactive)
15,COc1ccc(C(CNC(=O)C2CC(=O)N(Cc3ccc(C)cc3)C2)N(C)C)cc1 (stereo not given),1.64% (inactive)
16,CN(Cc1ccco1)C(=O)C(Cc1ccccc1)NS(=O)(=O)c1ccc2c(c1)CCC(=O)N2 (stereo not given),3.45% (inactive)
17,O=C(O)C1CCCCC1C(=O)NCc1cn2ccccc2n1 (stereo not given),9.11% (inactive)
18,CCN1CCN(CC(=O)Nc2ccccc2)C(=O)C1=O,-0.21% (inactive)
19,Nc1c(S(=O)(=O)c2ccccc2)c2nc3ccccc3nc2n1Cc1ccco1,7.51% (inactive)
20,Cc1nc2ccccc2c2oc(C(=O)N3CCc4ccccc43)cc12,-0.73% (inactive)
